Assay [1] in a line: ATG_CRE_CIS: Attagene CIS-FACTORIAL HepG2 Assay for human cAMP Responsive Element (CRE) binding protein 3 (AID 2282926). The following applies: HepG2 CRE cis-reporter, Attagene multiplexed mRNA; actives raise or lower the signal. An outline of the steps:
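HepG2 cells transiently transfected with a multiplexed reporter library (CRE-driven unit among them) were dosed for 24 h. Reporter mRNA was quantified by RT-PCR, fluorescent labelling, HpaI digestion and capillary electrophoresis, with bidirectional fitting against DMSO baseline.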

Assay [2] is described as follows: ATG_CMV_CIS: Attagene CIS-FACTORIAL HepG2 Assay for human CMV (Internal Marker) (AID 2282928).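 Further: endpoint acts as a background internal control marker rather than a target.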 The following applies: HepG2 CMV promoter reporter, transcription factor profiling; actives raise or lower the signal. An outline of the steps: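 HepG2 cells transiently transfected with multiple cis-regulated reporter units; 24 h compound exposure. Reporter mRNA quantified by RT-PCR, 6-FAM primer-extension labeling, HpaI digestion and capillary electrophoresis; bidirectional fitting against DMSO baseline.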

The target of assay [3] is Aryl hydrocarbon receptor (Homo sapiens) (UniProt P35869). The assay is described as follows: ATG_Ahr_CIS: Attagene CIS-FACTORIAL HepG2 Assay for human Aryl Hydrocarbon Receptor (Ahr) (AID 2282930). The note with it: HepG2 AhR cis-factorial reporter transcription; actives raise or lower the signal. An outline of the steps:
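HepG2 cells transiently transfected with cis-element-driven multiplexed reporter transcription units; endogenous transcription factor activity measured as reporter mRNA 24 h after dosing. RT-PCR, 6-FAM labelling, HpaI digestion, capillary electrophoresis; bidirectional fitting versus DMSO baseline.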

Assay [4] in a line: ATG_AP_1_CIS: Attagene CIS-FACTORIAL HepG2 Assay for human Activator Protein 1 (AP-1) (AID 2282931). The following applies: HepG2 Attagene cis-factorial AP-1 reporter mRNA; actives raise or lower the signal. An outline of the steps:
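HepG2, transient cis-reporter transfection; 24 h; readout RT-PCR/CE fluorescence; DMSO baseline, gain and loss fitted.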

A short description of assay [5]: ATG_BRE_CIS: Attagene CIS-FACTORIAL HepG2 Assay for human Bone Morphogenetic Protein (BMP) Response Element (BRE) (AID 2282933). The note with it: HepG2 BMP response element reporter, Attagene transcription factor profiling; actives raise or lower the signal. An outline of the steps:
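Multiplexed cis-reporter assay, HepG2, 24 h exposure. mRNA from reporter units quantified via RT-PCR/CE; DMSO baseline; bidirectional curve fit.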

Assay [6] can be described thus: ATG_Ets_CIS: Attagene CIS-FACTORIAL HepG2 Assay for human Erythroblast Transformation Specific (ETS) (AID 2282941). The note with it: HepG2 ETS cis-reporter transcription, actives raise or lower the signal. An outline of the steps:
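HepG2 cells transiently transfected with cis-promoter reporter transcription units were dosed for 24 h; reporter mRNA was measured by RT-PCR, 6-FAM primer extension, HpaI digestion and capillary electrophoresis, with bidirectional fitting against DMSO baseline.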

Assay [7] can be described thus: ATG_FoxO_CIS: Attagene CIS-FACTORIAL HepG2 Assay for human Forkhead box O (FoxO) (AID 2282943). The note with it: HepG2 Attagene cis-reporter, FoxO element, mRNA; actives raise or lower the signal. An outline of the steps: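 HepG2 cells transiently transfected with cis-promoter-driven multiple reporter transcription units; 24 h after chemical dosing, reporter mRNA quantified by RT-PCR, fluorescent primer extension, HpaI digestion and capillary electrophoresis. Bidirectional fitting versus DMSO baseline.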

In assay [8] the target is Hypoxia-inducible factor 1-alpha (Homo sapiens) (UniProt Q16665). In words: ATG_HIF1a_CIS: Attagene CIS-FACTORIAL HepG2 Assay for human Hypoxia Inducible Factor 1 (HIF1A) (AID 2282951). The note with it: HepG2 Attagene cis-factorial HIF1a reporter transcription; actives raise or lower the signal. An outline of the steps: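 After 24 h chemical exposure of reporter-transfected HepG2 cells, reporter cDNA was PCR-amplified, labelled by 6-FAM primer extension (2 min 95 C, 20 s 68 C, 10 min 72 C), HpaI-cut (2 h, 37 C) and analysed by CE.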
Sequence of Hypoxia-inducible factor 1-alpha (Homo sapiens) (Q16665 whole entry, looked up): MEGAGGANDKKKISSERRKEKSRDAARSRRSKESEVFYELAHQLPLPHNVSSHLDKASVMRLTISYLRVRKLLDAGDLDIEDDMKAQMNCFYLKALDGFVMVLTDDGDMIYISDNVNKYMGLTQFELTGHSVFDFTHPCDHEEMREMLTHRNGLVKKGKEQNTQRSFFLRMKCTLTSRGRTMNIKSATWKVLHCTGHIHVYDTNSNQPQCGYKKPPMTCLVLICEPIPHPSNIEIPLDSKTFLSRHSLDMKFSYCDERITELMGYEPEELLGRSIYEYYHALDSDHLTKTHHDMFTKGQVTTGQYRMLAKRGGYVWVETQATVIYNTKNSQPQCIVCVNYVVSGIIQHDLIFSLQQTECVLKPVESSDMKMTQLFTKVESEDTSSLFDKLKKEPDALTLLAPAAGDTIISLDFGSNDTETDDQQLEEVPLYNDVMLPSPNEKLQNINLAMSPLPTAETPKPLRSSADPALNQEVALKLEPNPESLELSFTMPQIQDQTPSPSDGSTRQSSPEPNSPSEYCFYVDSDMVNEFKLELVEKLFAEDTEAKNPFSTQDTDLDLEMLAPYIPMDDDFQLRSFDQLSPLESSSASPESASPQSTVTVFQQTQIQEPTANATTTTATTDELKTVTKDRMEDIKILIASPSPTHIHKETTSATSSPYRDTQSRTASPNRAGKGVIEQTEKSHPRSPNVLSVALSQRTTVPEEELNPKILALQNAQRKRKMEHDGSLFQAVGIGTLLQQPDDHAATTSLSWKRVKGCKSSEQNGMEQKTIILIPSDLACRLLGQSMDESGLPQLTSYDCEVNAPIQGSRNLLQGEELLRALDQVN

Assay [9] addresses Hepatocyte nuclear factor 6 (Homo sapiens) (UniProt Q9UBC0). In words: ATG_HNF6_CIS: Attagene CIS-FACTORIAL HepG2 Assay for human Hepatocyte Nuclear Factor 6 (HNF6) (AID 2282952). The note with it: HepG2 Attagene cis-factorial HNF6 reporter transcription; actives raise or lower the signal. An outline of the steps:
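HepG2 cells transiently transfected with cis-element-driven multiple reporter transcription units, dosed 24 h; reporter mRNA quantified by RT-PCR, FAM primer extension, HpaI digestion and capillary electrophoresis; bidirectional fit versus DMSO baseline.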

For assay [10], the target named is Heat shock factor protein 1 (Homo sapiens) (UniProt Q00613). In words: ATG_HSE_CIS: Attagene CIS-FACTORIAL HepG2 Assay for human Heat Shock Transcription Factor 1 (HSE) (AID 2282953). The following applies: HepG2 HSE cis-reporter, Attagene RNA transcription; actives raise or lower the signal. An outline of the steps:
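Endogenous transcription factor activity captured via cis-promoter reporter units transfected into HepG2; treatment lasted 24 h. Fluorescence intensity of reporter fragments analysed with bidirectional curve fitting, DMSO baseline.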

A short description of assay [11]: ATG_MRE_CIS: Attagene CIS-FACTORIAL HepG2 Assay for human Metal Responsive Element (MRE) (AID 2282954). The note with it: HepG2 MRE cis-reporter transcription, Attagene multiplex; actives raise or lower the signal. An outline of the steps: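 HepG2 cells transiently transfected with multiple cis-element reporter units measure endogenous MTF1-driven transcription. After 24 h compound exposure, reporter mRNA is quantified by RT-PCR with 6-FAM labelling, HpaI digestion and capillary electrophoresis; bidirectional fits versus DMSO.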

Assay [12] is described as follows: ATG_SREBP_CIS: Attagene CIS-FACTORIAL HepG2 Assay for human Sterol Regulatory Element Binding (SREBP) (AID 2282962). The note with it: HepG2 Attagene cis-factorial SREBP reporter, mRNA; actives raise or lower the signal. An outline of the steps:
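HepG2 cells transiently transfected with multiplexed cis-element reporter units report endogenous transcription factor activity. After 24 h of chemical exposure, reporter mRNA was quantified by RT-PCR, 6-FAM labelling, HpaI digestion and capillary electrophoresis; bidirectional fits used DMSO as baseline.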

Assay [13] is described as follows: ATG_NRF2_ARE_CIS: Attagene CIS-FACTORIAL HepG2 Assay for human Nuclear Factor Erythroid 2 Related Factor 2 (NFR2) response to Antioxidant Response Elements (ARE) (AID 2282992). The following applies: HepG2 Attagene ARE/NRF2 reporter, transcription factor activity; actives raise or lower the signal. An outline of the steps:
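HepG2 cells transiently transfected with multiplexed cis-regulated reporter transcription units measure endogenous transcription factor activity. Reporter mRNA at 24 h is quantified by RT-PCR, fluorescent labelling and capillary electrophoresis, with bidirectional fitting relative to DMSO.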

Assay [14] concerns the target Cellular tumor antigen p53 (Homo sapiens) (UniProt P04637). In words: ATG_p53_CIS: Attagene CIS-FACTORIAL HepG2 Assay for human p53 Transcription Factor (AID 2282994). The note with it: HepG2 p53 cis-element reporter, Attagene mRNA; actives raise or lower the signal. An outline of the steps:
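HepG2 cells transiently transfected with multiplexed cis-regulated reporter transcription units read endogenous TF activity. After 24 h compound exposure, reporter mRNA was quantified by RT-PCR, fluorescent labelling, HpaI digestion and capillary electrophoresis; bidirectional fits versus DMSO baseline.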

Assay [15] is described as follows: ATG_XTT_Cytotoxicity: Cytotoxicity Assessment in the Attagene TRANS-FACTORIAL HepG2 Assay (AID 2283584; active means hit-call score of the fitted dose curve at least 0.9, where 1 is the maximum). An outline of the steps: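 HepG2 human liver cells, transiently transfected with multiple GAL4-UAS reporter units, were dosed and read at 24 h by XTT as cell number. Loss of signal was fitted relative to DMSO negative control baseline.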
Assay [16] addresses Hepatocyte nuclear factor 3-beta (Homo sapiens) (UniProt Q9Y261). In words: ATG_FoxA2_CIS: Attagene CIS-FACTORIAL HepG2 Assay for human Forkhead box A2 (FOXA2) (AID 2282942). The following applies: HepG2 cis-reporter transcription factor activity, 24 h; actives raise or lower the signal. An outline of the steps: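 24 h dosing of HepG2 bearing cis-reporter constructs; mRNA readout by RT-PCR/CE fluorescence; bidirectional fit, DMSO baseline.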

A short description of assay [17]: ATG_GATA_CIS: Attagene CIS-FACTORIAL HepG2 Assay for human GATA Binding Protein (AID 2282944). The note with it: HepG2 GATA cis-element reporter, Attagene multiplex mRNA; actives raise or lower the signal. An outline of the steps:
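After transfecting HepG2 cells with multiple cis-regulated reporter units, chemicals are dosed for 24 h; isolated RNA undergoes RT-PCR and fluorescent labeling before capillary electrophoresis, with activity expressed against DMSO.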

Assay [18] has as its target Paired box protein Pax-6 (Homo sapiens) (UniProt P26367). The assay is described as follows: ATG_Pax6_CIS: Attagene CIS-FACTORIAL HepG2 Assay for human Paired Box 6 (PAX6) (AID 2282956). The following applies: HepG2 CIS-FACTORIAL PAX6 reporter transcription, RNA readout; actives raise or lower the signal. An outline of the steps:
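HepG2 cells transiently transfected with multiplexed cis-promoter reporter units (endogenous TF activity) were dosed for 24 h. Reporter mRNA was quantified by RT-PCR, 6-FAM labeling, HpaI digestion and capillary electrophoresis; bidirectional fitting versus DMSO baseline.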

Assay [19] can be described thus: ATG_VDRE_CIS: Attagene CIS-FACTORIAL HepG2 Assay for human Vitamin D Receptor Element (VDRE) (AID 2282968). The following applies: HepG2 VDRE cis-reporter transcription, actives raise or lower the signal. An outline of the steps:
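HepG2 cells transiently transfected with cis-element reporter units, dosed 24 h; reporter mRNA measured by RT-PCR, 6-FAM labeling, HpaI digestion and capillary electrophoresis. Activity fitted bidirectionally against DMSO baseline.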

Assay [20] is described as follows: ATG_NF_kB_CIS: Attagene CIS-FACTORIAL HepG2 Assay for human Nuclear Factor Kappa B (NF-kB) (AID 2282991). The note with it: HepG2 Attagene cis-factorial NF-kB reporter mRNA; actives raise or lower the signal. An outline of the steps: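 Fluorescence of labelled RT-PCR products separated by capillary electrophoresis gives reporter mRNA levels from transfected HepG2 cells exposed 24 h; values are fitted in both directions relative to DMSO.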

Inconclusive results are not listed. Calls of active or inactive are those of the source. How the source made its calls, unless noted: active means hit-call score of the fitted dose curve at least 0.9, where 1 is the maximum; inactive means score below 0.9.

The text below walks through data of PubChem BioAssay (EPA / NIEHS).

As a reminder, the AC50 is the midpoint of the concentration-response curve, whichever way the signal moves.

Sequence of Hepatocyte nuclear factor 3-beta (Homo sapiens) (Q9Y261 whole entry, looked up): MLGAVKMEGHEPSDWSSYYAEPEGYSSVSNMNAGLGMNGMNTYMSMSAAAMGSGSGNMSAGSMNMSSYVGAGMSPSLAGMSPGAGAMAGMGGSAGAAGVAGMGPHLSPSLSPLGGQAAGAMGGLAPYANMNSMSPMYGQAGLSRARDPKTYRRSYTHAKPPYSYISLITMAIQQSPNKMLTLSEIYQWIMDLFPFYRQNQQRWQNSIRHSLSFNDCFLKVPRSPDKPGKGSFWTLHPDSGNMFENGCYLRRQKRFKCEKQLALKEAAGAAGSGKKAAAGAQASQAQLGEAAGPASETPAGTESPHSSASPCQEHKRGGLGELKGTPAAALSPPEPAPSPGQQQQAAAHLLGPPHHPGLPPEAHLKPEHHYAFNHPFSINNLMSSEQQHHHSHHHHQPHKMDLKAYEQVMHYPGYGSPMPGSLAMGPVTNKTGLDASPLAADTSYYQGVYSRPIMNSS
Sequence of Heat shock factor protein 1 (Homo sapiens) (Q00613 whole entry, looked up, the tested form may be a part): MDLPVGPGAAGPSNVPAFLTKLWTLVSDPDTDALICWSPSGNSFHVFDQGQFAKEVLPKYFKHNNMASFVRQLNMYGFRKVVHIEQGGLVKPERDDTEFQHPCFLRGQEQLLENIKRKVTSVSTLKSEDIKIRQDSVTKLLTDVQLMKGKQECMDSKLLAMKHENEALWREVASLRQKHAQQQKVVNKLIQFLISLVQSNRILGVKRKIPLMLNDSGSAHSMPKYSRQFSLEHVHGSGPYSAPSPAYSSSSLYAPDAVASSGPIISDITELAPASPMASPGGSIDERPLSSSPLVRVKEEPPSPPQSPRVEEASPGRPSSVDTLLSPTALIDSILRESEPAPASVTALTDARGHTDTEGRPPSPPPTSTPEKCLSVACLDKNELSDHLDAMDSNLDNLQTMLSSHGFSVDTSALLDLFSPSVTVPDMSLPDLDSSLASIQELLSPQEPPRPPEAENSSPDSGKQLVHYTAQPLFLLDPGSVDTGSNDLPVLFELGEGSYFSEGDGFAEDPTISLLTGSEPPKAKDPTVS
Sequence of Aryl hydrocarbon receptor (Homo sapiens) (P35869 whole entry, looked up): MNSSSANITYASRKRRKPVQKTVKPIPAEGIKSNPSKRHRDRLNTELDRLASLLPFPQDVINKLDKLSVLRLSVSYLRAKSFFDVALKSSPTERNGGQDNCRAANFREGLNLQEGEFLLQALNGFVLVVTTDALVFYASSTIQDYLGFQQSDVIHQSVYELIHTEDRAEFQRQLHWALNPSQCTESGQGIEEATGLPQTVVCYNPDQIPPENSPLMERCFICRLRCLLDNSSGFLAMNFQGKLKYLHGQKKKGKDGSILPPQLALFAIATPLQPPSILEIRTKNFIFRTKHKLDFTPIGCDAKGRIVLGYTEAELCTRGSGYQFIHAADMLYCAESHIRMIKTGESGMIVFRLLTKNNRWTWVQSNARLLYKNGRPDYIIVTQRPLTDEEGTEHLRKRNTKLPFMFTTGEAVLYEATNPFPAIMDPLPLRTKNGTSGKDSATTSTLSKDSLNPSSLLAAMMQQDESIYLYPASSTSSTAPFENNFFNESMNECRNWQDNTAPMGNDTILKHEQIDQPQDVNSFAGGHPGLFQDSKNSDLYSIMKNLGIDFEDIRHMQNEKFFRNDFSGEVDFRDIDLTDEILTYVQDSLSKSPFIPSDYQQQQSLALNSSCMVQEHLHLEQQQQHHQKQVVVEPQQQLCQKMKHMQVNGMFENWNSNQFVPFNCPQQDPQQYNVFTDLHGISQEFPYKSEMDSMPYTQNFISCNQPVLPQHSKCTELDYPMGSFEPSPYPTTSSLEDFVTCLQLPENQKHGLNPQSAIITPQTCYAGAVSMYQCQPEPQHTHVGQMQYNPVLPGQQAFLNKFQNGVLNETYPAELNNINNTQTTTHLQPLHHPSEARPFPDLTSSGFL
Sequence of Hepatocyte nuclear factor 6 (Homo sapiens) (Q9UBC0 whole entry, looked up): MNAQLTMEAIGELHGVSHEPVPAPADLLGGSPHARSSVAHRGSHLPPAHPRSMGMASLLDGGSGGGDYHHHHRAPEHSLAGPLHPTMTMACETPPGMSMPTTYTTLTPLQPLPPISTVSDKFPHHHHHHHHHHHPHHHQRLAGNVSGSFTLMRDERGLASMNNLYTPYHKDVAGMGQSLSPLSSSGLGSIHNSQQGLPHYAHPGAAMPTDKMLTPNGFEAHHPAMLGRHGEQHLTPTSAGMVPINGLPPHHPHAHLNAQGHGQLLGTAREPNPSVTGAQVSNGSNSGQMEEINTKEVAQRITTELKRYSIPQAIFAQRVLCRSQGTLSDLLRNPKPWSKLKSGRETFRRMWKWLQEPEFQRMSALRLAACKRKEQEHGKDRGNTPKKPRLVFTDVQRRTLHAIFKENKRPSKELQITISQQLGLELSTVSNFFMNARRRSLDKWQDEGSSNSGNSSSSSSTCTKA
Sequence of Cellular tumor antigen p53 (Homo sapiens) (P04637 whole entry, looked up): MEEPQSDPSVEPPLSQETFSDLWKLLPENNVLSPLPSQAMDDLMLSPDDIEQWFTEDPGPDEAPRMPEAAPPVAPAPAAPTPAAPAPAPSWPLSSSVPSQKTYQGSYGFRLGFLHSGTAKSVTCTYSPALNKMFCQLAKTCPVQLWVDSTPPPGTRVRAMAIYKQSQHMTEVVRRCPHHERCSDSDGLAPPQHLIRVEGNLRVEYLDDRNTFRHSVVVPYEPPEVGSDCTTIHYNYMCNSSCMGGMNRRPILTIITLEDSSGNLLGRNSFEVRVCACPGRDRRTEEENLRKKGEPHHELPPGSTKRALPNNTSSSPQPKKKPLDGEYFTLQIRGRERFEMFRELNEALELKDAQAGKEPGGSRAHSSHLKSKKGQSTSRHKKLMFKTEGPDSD
Sequence of Paired box protein Pax-6 (Homo sapiens) (P26367 whole entry, looked up): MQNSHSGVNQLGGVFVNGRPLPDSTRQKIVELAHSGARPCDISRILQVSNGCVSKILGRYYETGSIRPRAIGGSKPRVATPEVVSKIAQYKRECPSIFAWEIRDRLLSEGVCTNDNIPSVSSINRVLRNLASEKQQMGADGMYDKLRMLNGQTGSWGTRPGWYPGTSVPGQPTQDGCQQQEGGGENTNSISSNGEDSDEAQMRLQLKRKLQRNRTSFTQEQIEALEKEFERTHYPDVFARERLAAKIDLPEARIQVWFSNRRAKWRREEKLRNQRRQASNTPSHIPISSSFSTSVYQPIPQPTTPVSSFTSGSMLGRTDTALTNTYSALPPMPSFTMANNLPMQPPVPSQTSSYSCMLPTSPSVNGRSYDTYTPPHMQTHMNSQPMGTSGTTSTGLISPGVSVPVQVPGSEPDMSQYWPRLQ

Regarding `S=c1[nH]c2ccccc2[nH]1`, the result in [1], in assay [2], in assay [3], in assay [4], in assay [5] and in assay [6] was inactive. Besides, the call in [7], in assay [8], in [9], in assay [10], in [11] and in assay [12] was inactive. Further, the call in assay [13], in assay [14] and in assay [15] was inactive.
For the compound `CCOC(=O)NC(=S)Nc1ccccc1NC(=S)NC(=O)OCC`, the compound was called inactive in [1], in [2], in assay [3], in assay [4], in [5] and in assay [6]. Also, the outcome in [16], in [7], in assay [17], in assay [8], in assay [9] and in [10] was inactive. In addition, the outcome in assay [11], in assay [18], in assay [12], in assay [19], in [20] and in [14] was inactive. For the same compound, the outcome in assay [15] was inactive. In assay [13], the AC50 was 5.19 µM (active).
Turning to `O=S(=O)(O)O`, the call in assay [1], in assay [2], in [3], in assay [4], in [5] and in assay [6] was inactive. In addition, the compound was called inactive in assay [16], in [8], in assay [9], in assay [10], in [11] and in [18]. Also, the outcome in assay [12], in [13] and in assay [15] was inactive.
Turning to `CN(C)N`, the result in assay [1], in assay [2], in [3], in assay [4], in [5] and in assay [16] was inactive. Also, the compound was called inactive in assay [7], in [8], in assay [9], in assay [10], in assay [11] and in [12]. Also, the compound was classed as inactive in assay [19], in [13], in [14] and in assay [15].
